# PubChem BioAssay
# Activity calls are given as the source filed them.
# Columns and labels:
# [1] = small molecules captured by biotinylated probe aFSTL3 – biochemical, small-molecule microarray, fluorescence 635/667, stem cell growth factor project, primary screen (AID 1064); conditions: higher = more signal;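 also: measures binding of the biotinylated anti-FSTL3 antibody to printed compounds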
# [2] = binders from COS7 lysate, DM2A8 probe, primary screen, torsin A project, cell lysate, small-molecule microarray, fluorescence 635/667 (AID 1065); conditions: higher = more signal, COS7 lysate expressing mutant human TOR1A
# [3] = small molecules captured by biotinylated probe aFGF2 – biochemical, small-molecule microarray, fluorescence 635/667, stem cell growth factor project, primary screen (AID 1067); conditions: higher = more signal;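 also: measures binding of biotinylated aFGF2 protein to printed compounds on slides; z-score merges feature fluorescence and signal-to-noise across triplicate slides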
# [4] = small molecules captured by biotinylated probe aFGF10 – biochemical, small-molecule microarray, fluorescence 635/667, stem cell growth factor project, primary screen (AID 1071); conditions: higher = more signal;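 also: score merges 667 nm spot intensity and signal to noise from triplicate slides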
# [5] = target: Neurogenic locus notch homolog protein 2 (Homo sapiens) (UniProt Q04721); experiment: small molecules binding Notch2 protein – biochemical, small-molecule microarray, 635 nm fluorescence, stem cell growth factors, primary screen (AID 1073); conditions: higher = more signal
# [6] = target: Pro-neuregulin-1, membrane-bound isoform (Homo sapiens) (UniProt Q02297); experiment: small molecules binding neuregulin-1 protein – biochemical, small-molecule microarray, fluorescence 635/667, psychiatric disease protein project, primary screen (AID 1075); conditions: NRG1 binding, 635 nm fluorescence, higher = more signal;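 also: score combines 667 nm spot fluorescence with signal to noise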
# Pro-neuregulin-1, membrane-bound isoform (Homo sapiens), sequence (Q02297 whole entry, looked up, the tested form may be a part, canonical isoform): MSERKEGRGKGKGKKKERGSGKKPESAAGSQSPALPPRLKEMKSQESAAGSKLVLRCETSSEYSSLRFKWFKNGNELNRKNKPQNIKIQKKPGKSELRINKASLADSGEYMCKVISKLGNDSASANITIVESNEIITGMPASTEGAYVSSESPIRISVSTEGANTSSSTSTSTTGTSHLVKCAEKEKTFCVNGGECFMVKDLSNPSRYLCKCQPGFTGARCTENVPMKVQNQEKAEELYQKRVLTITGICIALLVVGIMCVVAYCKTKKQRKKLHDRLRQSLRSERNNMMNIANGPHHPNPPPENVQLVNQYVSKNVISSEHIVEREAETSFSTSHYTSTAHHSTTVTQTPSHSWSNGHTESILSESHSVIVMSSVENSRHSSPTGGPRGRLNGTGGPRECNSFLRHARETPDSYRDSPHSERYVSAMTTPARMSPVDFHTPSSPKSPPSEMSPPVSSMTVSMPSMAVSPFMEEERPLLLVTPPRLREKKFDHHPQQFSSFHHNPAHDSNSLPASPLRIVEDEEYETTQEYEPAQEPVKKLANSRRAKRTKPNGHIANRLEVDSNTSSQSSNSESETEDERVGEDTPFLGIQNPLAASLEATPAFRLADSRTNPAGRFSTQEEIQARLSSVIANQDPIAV
# [7] = tested on: Neuregulin-1 EGF-like domain; experiment: small molecules binding NRG1 EGF domain – biochemical, small-molecule microarray, 635 nm fluorescence, primary screen (AID 1081); conditions: higher = more signal;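 also: binding of the protein to compounds printed on small-molecule microarray slides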
# [8] = FRG1 expression reporter modulators in myotubes – cell-based, C2C12 myotubes, firefly/Renilla luciferase, luminescence, FRG1 inhibition for FSHD, primary screen (AID 1084); conditions: FRG1 promoter luciferase, higher = more signal, called active from +8 up or from −8 down
# [9] = small molecules captured by biotinylated probe aFST – biochemical, small-molecule microarray, fluorescence 635/667, stem cell growth factor project, primary screen (AID 1086); conditions: higher = more signal;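 also: score merges 667 nm fluorescence with signal-to-noise of each printed compound spot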
# [10] = binders of probe aHhip on microarray, primary screen, stem cell growth factor project, biochemical, small-molecule microarray, fluorescence 635/667 (AID 1087); conditions: higher = more signal;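 also: score merges spot fluorescence at 667nm with spot signal to noise ratio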
# [11] = tested on: PRMT1 (protein arginine N-methyltransferase 1); experiment: small molecules binding arginine methyltransferase PRMT1 – biochemical, small-molecule microarray, 635 nm fluorescence, primary screen (AID 1088); conditions: higher = more signal;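 also: binding of Prmt1 protein to compounds spotted on small-molecule microarray slides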
# [12] = growth effects on S. cerevisiae YJM789 – YJM789 clinical isolate, OD600, 24 h, basal, primary screen (AID 1089); conditions: higher = more signal, called active from +8 up or from −8 down;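 also: growth of clinical yeast isolate S. cerevisiae YJM 789 seeded 1000 cells per well; test concentration not given here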
# [13] = S. pombe growth modifiers, basal conditions – strain 972, OD600, 24 h, no modulator, primary screen (AID 1090);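 also: basal condition with compound alone and no growth modifier present; test concentration not given here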; conditions: S. pombe 972 growth, higher = more signal, called active from +8 up or from −8 down
# [14] = budding yeast growth modifiers under rapamycin – strain BY4716, OD600, 96 h, primary screen (AID 1091); also: test concentration not given here; conditions: S. cerevisiae BY4716 + rapamycin, higher = more signal, called active from +8 up or from −8 down
# [15] = target: Torsin-1A-interacting protein 2 (Homo sapiens) (UniProt Q8NFQ8); experiment: small molecules binding lysate-expressed LULL1 – cell lysate, human LULL1 lysate, 635/667 nm fluorescence, primary screen (AID 1092); conditions: small-molecule microarray, hLULL1 lysate binding, 635 nm fluorescence; higher = more signal;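 also: probe is lysate of COS7 cells overexpressing human LULL1; score merges per-feature 667 nm fluorescence with signal-to-noise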
# Torsin-1A-interacting protein 2 (Homo sapiens), sequence (Q8NFQ8 whole entry, looked up): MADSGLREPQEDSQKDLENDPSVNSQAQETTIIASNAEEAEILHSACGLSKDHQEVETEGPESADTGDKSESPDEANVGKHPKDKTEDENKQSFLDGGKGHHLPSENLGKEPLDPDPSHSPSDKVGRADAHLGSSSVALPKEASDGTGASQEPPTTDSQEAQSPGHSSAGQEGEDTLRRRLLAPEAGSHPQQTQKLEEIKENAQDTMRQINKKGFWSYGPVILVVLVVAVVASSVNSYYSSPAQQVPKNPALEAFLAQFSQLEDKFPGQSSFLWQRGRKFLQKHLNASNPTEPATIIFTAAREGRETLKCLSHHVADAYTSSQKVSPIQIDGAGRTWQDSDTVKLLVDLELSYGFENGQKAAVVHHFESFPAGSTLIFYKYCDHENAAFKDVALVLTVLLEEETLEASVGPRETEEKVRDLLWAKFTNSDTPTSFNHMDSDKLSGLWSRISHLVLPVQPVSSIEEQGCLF
# [16] = optical density change of DRC41 E. coli – strain DRC41, OD650, 24 h, E. coli filamentation project, primary screen (AID 1093);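 also: MC1000 strain lacking acrAB efflux and sulA so SOS filamentation is blocked; test concentration not given here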; conditions: E. coli DRC41 growth, higher = more signal, called active from +8 up or from −8 down
# [17] = probe aLefty2 binding to arrayed compounds – biochemical, biotinylated probe, 635/667 nm fluorescence, primary screen (AID 1094); conditions: small-molecule microarray, higher = more signal;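 also: score merges spot fluorescence near 667 nm with spot signal-to-noise ratio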
# [18] = tested on: Noggin (protein binding on small-molecule microarray); experiment: small molecules binding Noggin protein – biochemical, 635/667 nm fluorescence, primary screen (AID 1095); conditions: 635 nm fluorescence, higher = more signal;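 also: score merges 667 nm feature fluorescence with signal to noise over triplicate slides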
# [19] = target: Neurogenic locus notch homolog protein 3 (Homo sapiens) (UniProt Q9UM47); experiment: small molecules binding NOTCH3 protein – biochemical, 635/667 nm fluorescence, primary screen (AID 1096); conditions: small-molecule microarray, 635 nm fluorescence, higher = more signal
# Neurogenic locus notch homolog protein 3 (Homo sapiens), sequence (Q9UM47 whole entry, looked up): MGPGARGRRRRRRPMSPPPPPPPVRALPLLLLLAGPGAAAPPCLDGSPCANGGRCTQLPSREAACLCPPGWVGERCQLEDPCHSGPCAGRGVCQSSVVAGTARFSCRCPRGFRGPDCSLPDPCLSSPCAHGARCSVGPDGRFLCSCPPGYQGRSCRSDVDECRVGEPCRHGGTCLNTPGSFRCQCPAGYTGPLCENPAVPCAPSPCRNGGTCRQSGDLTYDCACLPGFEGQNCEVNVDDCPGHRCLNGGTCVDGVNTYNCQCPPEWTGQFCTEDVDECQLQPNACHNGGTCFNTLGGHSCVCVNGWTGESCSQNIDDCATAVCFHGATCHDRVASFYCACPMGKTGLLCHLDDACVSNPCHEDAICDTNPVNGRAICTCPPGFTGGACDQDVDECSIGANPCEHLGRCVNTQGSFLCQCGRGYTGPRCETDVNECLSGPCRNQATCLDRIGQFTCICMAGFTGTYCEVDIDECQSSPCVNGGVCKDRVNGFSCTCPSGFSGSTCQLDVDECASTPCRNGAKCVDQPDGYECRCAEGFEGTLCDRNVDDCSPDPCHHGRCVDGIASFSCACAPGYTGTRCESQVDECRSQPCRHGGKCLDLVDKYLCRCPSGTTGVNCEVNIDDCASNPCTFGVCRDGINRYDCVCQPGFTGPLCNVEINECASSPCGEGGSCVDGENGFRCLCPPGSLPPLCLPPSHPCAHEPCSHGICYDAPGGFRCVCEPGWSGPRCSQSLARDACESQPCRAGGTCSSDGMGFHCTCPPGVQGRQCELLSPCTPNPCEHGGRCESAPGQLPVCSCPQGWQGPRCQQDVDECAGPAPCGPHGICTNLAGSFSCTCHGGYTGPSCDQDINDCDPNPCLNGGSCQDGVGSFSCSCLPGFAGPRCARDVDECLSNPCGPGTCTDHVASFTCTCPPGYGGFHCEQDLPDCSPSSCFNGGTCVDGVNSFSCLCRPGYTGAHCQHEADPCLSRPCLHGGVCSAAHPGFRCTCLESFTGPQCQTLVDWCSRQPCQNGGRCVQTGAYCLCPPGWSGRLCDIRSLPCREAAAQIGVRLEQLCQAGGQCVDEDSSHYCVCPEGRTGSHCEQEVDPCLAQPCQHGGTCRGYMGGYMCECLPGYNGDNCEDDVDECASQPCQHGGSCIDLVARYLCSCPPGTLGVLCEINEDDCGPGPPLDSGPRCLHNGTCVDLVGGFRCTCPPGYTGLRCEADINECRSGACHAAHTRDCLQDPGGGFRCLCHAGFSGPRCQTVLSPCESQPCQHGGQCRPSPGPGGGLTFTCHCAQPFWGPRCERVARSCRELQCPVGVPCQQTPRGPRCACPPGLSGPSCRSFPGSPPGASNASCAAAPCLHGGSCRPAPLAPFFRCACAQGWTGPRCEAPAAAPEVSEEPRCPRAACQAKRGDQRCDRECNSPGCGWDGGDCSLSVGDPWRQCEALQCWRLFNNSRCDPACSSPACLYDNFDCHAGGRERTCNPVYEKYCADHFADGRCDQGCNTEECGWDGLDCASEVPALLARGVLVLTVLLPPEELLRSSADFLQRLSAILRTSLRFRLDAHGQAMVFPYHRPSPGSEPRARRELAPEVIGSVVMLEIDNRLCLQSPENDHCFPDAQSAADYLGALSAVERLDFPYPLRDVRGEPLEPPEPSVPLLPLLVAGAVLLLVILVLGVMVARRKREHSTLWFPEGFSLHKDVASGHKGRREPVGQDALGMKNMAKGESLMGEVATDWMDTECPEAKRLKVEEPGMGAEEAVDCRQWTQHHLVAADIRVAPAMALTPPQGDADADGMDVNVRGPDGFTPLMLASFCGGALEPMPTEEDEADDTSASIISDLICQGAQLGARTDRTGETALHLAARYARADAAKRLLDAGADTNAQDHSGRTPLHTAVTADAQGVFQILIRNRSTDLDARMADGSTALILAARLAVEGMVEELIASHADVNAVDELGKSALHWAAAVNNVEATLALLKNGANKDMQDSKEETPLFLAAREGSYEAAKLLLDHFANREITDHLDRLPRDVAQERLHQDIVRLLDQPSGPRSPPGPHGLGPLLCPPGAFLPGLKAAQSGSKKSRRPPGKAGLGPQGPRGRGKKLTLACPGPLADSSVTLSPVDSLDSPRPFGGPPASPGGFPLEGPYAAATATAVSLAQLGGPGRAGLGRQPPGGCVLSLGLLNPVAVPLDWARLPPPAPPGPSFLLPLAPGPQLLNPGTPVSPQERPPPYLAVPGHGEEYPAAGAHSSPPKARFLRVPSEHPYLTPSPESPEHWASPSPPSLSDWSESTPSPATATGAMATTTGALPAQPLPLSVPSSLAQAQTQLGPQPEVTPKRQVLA
# [20] = probe aEGFR binding to arrayed compounds – biochemical, biotinylated probe, 635/667 nm fluorescence, primary screen (AID 1097); conditions: small-molecule microarray, higher = more signal;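 also: probe is a biotinylated anti-EGFR antibody binding compounds printed on slides; score combines fluorescence near 667 nm and signal to noise of each spot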
SMILES,composite z-score [1],composite z-score [2],composite z-score [3],composite z-score [4],composite z-score [5],composite z-score [6],composite z-score [7],z-score [8],composite z-score [9],composite z-score [10],composite z-score [11],z-score [12],z-score [13],z-score [14],composite z-score [15],z-score [16],composite z-score [17],composite z-score [18],composite z-score [19],composite z-score [20]
C=CCN1C(=O)[C@@]2(CCS(=O)(=O)c3ccccc3)N=C(c3ccc(OCCCO)cc3)O[C@H]2c2ccccc21,0.162,0.42,0.0076,0.362,1.44,1.72,1.24,-3.77 (inactive),1.03,-0.0672,1.54,0.15 (inactive),-0.0698 (inactive),3.13 (inactive),2.88,0.192 (inactive),-0.0177,1.43,1.12,0.154
CCOC(=O)C1=CC[C@@H](c2cccc(Cl)c2)N(S(=O)(=O)c2ccc(C)cc2)C1,0.432,0.627,0.067,0.336,0.0142,1.31,1.2,-2.76 (inactive),0.329,-0.0994,0.335,-1.89 (inactive),-0.0856 (inactive),0.311 (inactive),2.54,-0.363 (inactive),0.0771,0.0745,0.126,-0.0803
CCOC(=O)C1CCCCN1 (stereo not given),0.267,0.0953,0.119,0.989,0.931,0.153,0.765,-0.102 (inactive),0.74,1.96,1.08,-0.0725 (inactive),0.438 (inactive),0.363 (inactive),1.16,-0.0508 (inactive),0.697,0.458,0.738,0.641
COCCOC(=O)N1C(=O)[C@@]2(c3cc(C#CC4=CCCCC4)ccc31)[C@H](C(=O)N1CCCCCCC1)[C@H]1C(=O)O[C@H](c3ccccc3)[C@H](c3ccccc3)N1[C@@H]2c1ccc(O)cc1,0.804,0.0395,-0.0226,0.119,0.464,-0.215,1.14,-0.472 (inactive),0.409,-0.31,1.56,-1.17 (inactive),0.509 (inactive),0.983 (inactive),2.88,1.53 (inactive),0.295,0.795,0.807,0.0383
COC1OC[C@]2(C)[C@H]3C4=C(CN2C(=O)OC(C)(C)C)[C@H](C)C(CO)C(CO)C4CC[C@@H]13 (stereo not given in full),1.99,0.473,0.236,0.557,1.79,1.82,1.25,2.38 (inactive),1.85,1,1.18,0.58 (inactive),1.22 (inactive),0.867 (inactive),3.44,-0.172 (inactive),0.858,-0.05,0.96,0.187
CC(C)N1C(=O)c2ccccc2[C@@H](C(=O)NC2CC2)[C@@H]1c1ccc(CO)cc1,-0.236,-0.184,-0.0615,0.0389,-0.425,0.933,1.3,0.216 (inactive),-0.593,-0.189,0.672,-0.904 (inactive),-0.826 (inactive),-0.39 (inactive),0.968,0.141 (inactive),-0.117,0.521,-0.201,-0.156
O=C1c2ccccc2[C@](Cc2ccccc2I)(C(=O)NCC(F)(F)F)[C@H](c2ccc(CO)cc2)N1C1CCCCC1,-0.0894,-0.089,0.0772,0.94,1.14,1.76,0.985,-0.85 (inactive),0.593,-0.134,1.56,0.0808 (inactive),-1.76 (inactive),-0.0447 (inactive),3.02,1.38 (inactive),-0.0408,0.169,1.08,-0.0315
COC(=O)c1c2oc(c1C(=O)OC)C(=O)N(C)Cc1cn(nn1)C[C@H](Cc1ccccc1)NC(=O)N[C@H](CO)CC2,-0.239,-0.705,-0.174,-0.248,-0.867,-0.638,-0.717,-0.161 (inactive),-0.276,0.0854,-0.929,1.23 (inactive),0.914 (inactive),0.556 (inactive),-0.609,-0.666 (inactive),-0.174,-0.244,0.15,-0.154
C=CCOC(=O)[C@H]1[C@@H]2C(=O)O[C@@H](c3ccccc3)[C@@H](c3ccccc3)N2[C@@H](c2ccc(OCCOC(=O)[C@@H]3C[C@@H]4C(=O)N[C@@H](CCCCNC(C)=O)C(=O)N4[C@@H]3c3ccc(O)cc3)cc2)[C@]12C(=O)Nc1ccc(I)cc12,-0.0041,0.689,-0.0466,0.892,1.43,1.23,1.37,-0.553 (inactive),0.257,-0.323,1.52,1.29 (inactive),0.145 (inactive),4.21 (inactive),1.88,-0.289 (inactive),0.0594,1.19,0.981,0.117
COc1ccc(C#Cc2ccc3c(c2)[C@]2(C(=O)N3)[C@H](c3ccc(O)cc3)N3[C@H](c4ccccc4)[C@H](c4ccccc4)OC(=O)[C@H]3[C@@H]2C(=O)O)cc1,-0.789,0.413,-0.161,0.831,0.761,0.555,1.13,-0.471 (inactive),-0.541,-1.08,0.525,1.11 (inactive),-1.18 (inactive),0.0572 (inactive),3.12,1.43 (inactive),-0.383,-0.28,-0.17,-0.0507
CCCCCCc1nc(C2CC2)cc2c1[Si](C(C)C)(C(C)C)O[C@H]2c1ccccc1,0.0483,0.122,-0.0286,0.698,0.516,-0.37,-0.903,-0.136 (inactive),0.177,-0.0618,-0.147,-0.746 (inactive),-0.575 (inactive),-0.513 (inactive),-0.624,-1.28 (inactive),-0.0798,0.639,0.356,0.0122
COc1cc(OC)c(C(O)C2C=CC3C(=O)N(C)C(=O)C3N2NC(=O)OC(C)(C)C)cc1Br (stereo not given),0.411,-0.381,0.232,0.843,1.76,1.85,1.37,-0.612 (inactive),1.84,0.0522,1.54,0.24 (inactive),-0.324 (inactive),0.828 (inactive),3.39,-0.188 (inactive),0.368,0.137,1.02,0.128
CC=CC(O)C1C=CC2C(=O)N(c3ccccc3)C(=O)C2N1Nc1ccccc1F (stereo not given),0.968,0.0233,0.384,0.547,0.264,0.82,1.36,0.584 (inactive),1.07,0.0001,0.841,-0.0071 (inactive),1.4 (inactive),0.741 (inactive),3.08,-0.463 (inactive),0.535,-0.592,-0.411,0.312
COCCOC(=O)N1C(=O)[C@@]2(c3cc(C#CCNC(N)=O)ccc31)[C@H](C(=O)N1CCc3cc(OC)c(OC)cc3C1)[C@H]1C(=O)O[C@H](c3ccccc3)[C@H](c3ccccc3)N1[C@@H]2c1ccccc1OCCO,-0.178,1.05,-0.0908,0.371,0.749,0.202,0.869,-0.902 (inactive),0.31,-0.191,1.37,-0.959 (inactive),0.319 (inactive),3.2 (inactive),2.14,1.16 (inactive),0.0253,1.36,1.11,-0.0734
CC(C)(C)N1CC=CC23O[C@@H]4C=CCOC(=O)[C@@H]4[C@H]2C(=O)N(CCCCCCO)[C@@H]3C1=O (stereo not given in full),0.0157,-0.511,-0.178,-0.447,-0.947,-0.574,1.36,0.212 (inactive),-0.867,-0.284,-0.911,-1.54 (inactive),-1.27 (inactive),-0.369 (inactive),1.39,-0.351 (inactive),-0.101,-1.27,-0.729,-0.163
CCOc1cc(C(O)C2C=CC3C(=O)N(c4ccccc4)C(=O)C3N2Nc2ccc(C#N)cc2)ccc1O (stereo not given),-0.17,-0.223,0.0024,0.11,1.27,1,0.836,0.163 (inactive),0.0472,0.0139,0.0034,0.453 (inactive),1.15 (inactive),0.726 (inactive),3.3,-0.715 (inactive),0.121,-0.167,-0.0195,-0.133
Cc1ccc(S[C@]2(C(=O)NCC(F)(F)F)CC(=O)N(Cc3ccccc3C(F)(F)F)[C@@H]2c2ccc(CO)cc2I)cc1,0.52,-0.893,-0.157,-0.954,-1.15,-0.12,0.124,-1.24 (inactive),-0.818,-0.236,-0.987,-1.54 (inactive),-2.79 (inactive),1.65 (inactive),0.779,0.625 (inactive),-0.072,-0.859,-1.45,-0.254
COC(=O)[C@H](Cc1ccccc1)N1CC(/C=C/C2CC2)=C[C@H]1[C@H](O)Cc1ccccc1,-0.284,0.177,-0.104,0.6,0.34,0.821,1.01,-2.56 (inactive),0.101,0.0274,1.54,-0.457 (inactive),-3.67 (inactive),-0.677 (inactive),1.18,-0.25 (inactive),-0.161,0.961,0.899,-0.0343
CCOC(=O)C[C@H]1[C@H](OC(=O)c2cc3ccccc3oc2=O)[C@@H](NC(=O)Cc2ccc(OC)cc2)c2cc(OCCCO)ccc2N1C(=O)c1ccc2ccccc2n1,-0.19,0.648,-0.127,0.403,0.848,0.35,0.996,-1.07 (inactive),0.0814,-0.123,0.268,-0.724 (inactive),-0.138 (inactive),-0.0607 (inactive),0.773,1.31 (inactive),-0.11,0.68,1.15,-0.0241
